Tests used:
Experiment in all cases: PBM binding z-score (relative to random genomic background probes); higher = stronger binding; sequences stand for … in GC…GCGATTGACAGCGTAGAATGAAGG
[1] = test system: RARb homodimer (NR concentration 270 nM)
How it was run: (§1)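 Probes were double-stranded and carried 34-nt variable regions with direct-repeat seeds, single-nucleotide variants, half-site ablations and random human genomic background sequences, printed on custom Agilent 4×180K protein-binding microarrays. Arrays were incubated 1 h with ligand-free nuclear receptor dimers in PBS pH 7.4, 2% milk, 0.02% Triton X-100, 1 mM DTT, 0.2 mg/mL BSA and 0.4 mg/ml salmon testes DNA. Antibodies against each partner (one per run) detected binding, and scanned fluorescence was regression-normalized. Binding z-scores use the random background probes as reference.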

[2] = test system: RARg:RXRa (NR concentration 270 nM, RXRa partner concentration 90 nM)
How it was run: as §1

[3] = test system: RARg homodimer (NR concentration 270 nM)
How it was run: as §1

[4] = test system: RXRa DBDmut IVT, anti-RXR (DBD mutation: RXRa K156A/R161A, NR concentration 90 nM)
How it was run: as §1

[5] = test system: RXRa homodimer (NR concentration 180 nM)
How it was run: as §1

[6] = test system: THRa:RXRa (NR concentration 90 nM, RXRa partner concentration 90 nM)
How it was run: as §1

[7] = test system: THRa homodimer (NR concentration 90 nM)
How it was run: as §1

[8] = test system: VDR homodimer (NR concentration 270 nM)
How it was run: as §1

Sequence	PBM binding z-score [1]	PBM binding z-score [2]	PBM binding z-score [3]	PBM binding z-score [4]	PBM binding z-score [5]	PBM binding z-score [6]	PBM binding z-score [7]	PBM binding z-score [8]
ATCGAAAGGTCGTCAGGTGAGTATACAGAAAGGC	2.67	4.34	3.83	2.04	4.71	3	1.33	1.8
ACTTACGGGTCAGCGAGGTTATAGCACGCGTATA	3.53	4.79	4.61	1.45	4.69	3.83	1.06	2.44
TCGAGTAGGTTAGTCAGGGCATTCAGCCAACATA	0.896	-0.14	0.189	0.358	-0.156	1.1	0.314	0.685
CGTCCATGGTCAGAGAGGTCAGTGAATGCCGAGT	4.09	3.16	4	0.839	2.97	2.58	0.835	2.63
ACTATTAGTTGCGACGAGGGCAACCGATAGGTTG	0.942	0.259	0.489	0.4	0.472	1.09	0.3	0.643
GCTATTAGTTGAAAGCGCAACCGAATGATTCTCG	-0.696	-0.258	-0.0474	0.445	-0.166	-0.508	-0.515	-0.738
CAAACTAGGACAAGAGGTCAAAGTCCGCTTCCCG	4.38	5.63	4.63	2.33	6.3	3.92	1.89	4.42
CCGACTGGGGCATAAGGTTACCAAAAGCCAGCCC	1.97	1.72	0.905	-0.369	1.3	2.24	1.14	0.0369
TCATATAGGTAAATGCGAGGTGAAAGTCCGATCT	1.05	0.929	0.538	1.89	1.18	2.78	1.54	0.605
TTACCAAGGTAAGCTGAGGTCGTTGATCCAACTC	0.571	0.164	-0.00347	0.278	0.962	4.33	1.61	1.65
ATATGTAGGTTAAGAGTCATTCAGGTTGGTTCGC	1.26	1.23	1.13	0.882	1.53	1.24	0.283	1.24
TCTGCTAGGTCAGTTGGTCAGCTCACGAGCTGCC	2.45	2.61	3.31	0.58	1.15	1.38	0.196	-0.78
CCTACTGGGCCATCAGGTCACTGATATCAACGTT	2.82	2.28	2.5	-0.0787	1.54	3.34	3.44	0.813
CCTGCTCGGTCATGGTCAGCTAATCTACAGTATG	1.93	1.91	2.66	0.361	0.252	0.067	-0.311	-0.527
GCTTGTAAATCAAGGTTAAGAAAGACTAAGCTAA	0.189	0.539	0.0583	0.137	0.942	1.5	-0.456	-0.374
TGTAAAAGTTCAAAGGTAACGTAAGTATCCACAC	3.5	5.35	5.12	4.06	6.28	3.53	0.192	2.83
TCTTGTAGATCAAGCAGTTTAAGAAAGCCTGAGT	-0.362	-0.283	-0.421	0.644	-0.114	-0.266	-0.588	-0.00897
CCTAGTTGGTCAGGACGTCACACACCGGATATGA	0.767	0.464	0.776	0.386	0.296	0.673	1.03	0.558
ACTCGGACGACAAAGGTCAGAGCTACGCCAGTGA	4.21	4.65	4.6	-0.0196	4.83	2.75	-0.0567	0.688

Sequence	PBM binding z-score [1]	PBM binding z-score [2]	PBM binding z-score [3]	PBM binding z-score [4]	PBM binding z-score [5]	PBM binding z-score [6]	PBM binding z-score [7]	PBM binding z-score [8]
ATATGTAGGTTGCATCCGGGTCATTCAGGCTATG	2.16	2.04	1.12	0.735	2.28	3.03	1.96	2.66
TAGCCCAGGTCATTGGGCCAGTATAGTACGCATC	2.76	3.9	4.11	2.29	3.37	3.36	1.65	2.16
TCGAGTAGGTTAGGGGGATTCAGAATGGCGTCGA	0.809	0.0898	0.376	0.668	0.485	0.871	1.01	0.42
CGTCAAAGTTCAACTAAGGTATCGTAAAGCACGC	4.26	5.92	6.75	4.68	5.21	4.92	0.41	4.04
CCAACTGGGCCAAAGGTCATTGATTCCAATGCTC	4.44	5.57	4.82	1.61	5.9	3.07	0.791	2.39
GCGACTGGGGCATCAGCAGGATACCATAACTTAA	-0.0166	-0.0136	0.464	-0.418	-0.172	0.271	-0.673	-0.734
CTTACTGGGCCAAAAAGGTCATTGATGCCGATAA	4.5	4.8	4.65	1.08	5.37	3.21	0.313	2.72
ATATGTAGGTTAAGGTTCATTCAGGTTGGTTCGC	2.18	2.48	1.47	3.2	3.38	2.49	1.4	6.72
CAAACTAGGTCATAGGTCAAAGTCGAGCCAACCA	4.27	6.56	5.38	2.31	7.49	4.11	1.44	1.92
CCTGCTAGGTCATGGTCAGCTAATCTACAGTATG	3.24	4.01	4.52	1.9	2.92	3.06	1.39	0.473
GCTTGGAGGACAAGGTCAGAGCTTTGTCCGTAGA	3.25	3.03	3.61	0.782	2.37	3.02	1.46	0.256
CGTCCAGGGTCAATGCTAGGTCAGTGAAAGCATT	4.65	7.39	5.63	2.78	5.37	4.35	1.79	2.33
CGTCCAAGGTCAAGATCAGTGAAAGAGACTCGAA	3.53	5.63	6.45	3.61	5.54	3.58	1.84	1.6
TCATGTAGATCAAAGGTTAAGAAAGCCGAAGCCT	1.55	1.96	0.89	1.08	3.55	1.37	-0.229	-0.0577
ATATGTAGGTGAGCTGGGGTCATTCAGACTAGGC	3.97	4.01	2.84	1.57	5.56	5.14	3.37	4.43
TCTATTAGTTGAAGGGCATCCGACGAGTCCGTTT	0.904	0.374	0.361	1.86	0.598	0.0886	0.288	1.51
CCGACTGGGGCATAAGGTTACCATAAGCCAGCCC	1.69	1.62	1.17	-0.574	1.13	2.01	1.13	-0.0146
GCTATTAGTTGAAAAGGCAACCGAATGATTCTCG	-0.358	0.0252	0.283	0.693	0.0743	-0.197	-0.317	0.154
ATCTCTAGGTAATGTTCAGTGAAAGATCGATAGA	-0.207	0.262	0.561	0.333	0.234	0.493	0.382	0.364

Sequence	PBM binding z-score [1]	PBM binding z-score [2]	PBM binding z-score [3]	PBM binding z-score [4]	PBM binding z-score [5]	PBM binding z-score [6]	PBM binding z-score [7]	PBM binding z-score [8]
CGTCCAAGGTCAGCAGGTCATTGAAAGCGACGTG	5.08	6.83	6.69	2.59	6.04	4.26	2.98	2.36
GCTTACGGGTCAATGGTTATAGCATGAATAGAAT	2.28	4.02	3.9	1.65	4.17	1.87	-0.17	0.787
CGTCAAAGTTCAACTAAGGGAACGTAAAGCACGC	3.93	5.85	6.56	4.65	5.21	4.49	0.0368	3.51
CGTCCAAGGTCAATGCTAGGTCCGTGAAAGCATT	3.83	5.71	5.7	3.67	4.55	3.82	2.12	2.96
TATCCTAGGTCATGGGCCAGTATACCACGCGAAC	3.35	4.47	5.04	0.933	3.99	3.54	2.41	1.05
TAGCCTAGGTCATTCAAGGGCCAGTATAGAAAGC	3.38	5.84	4.64	1.71	3.14	4.3	0.514	1.25
CCTACTGGGCCATTCAAAGGTCATTGATCATATG	4.5	4.85	3.67	0.609	4.61	3.25	0.994	2.4
ATCTCTAGGTAAGACTCAGTTCAGTAAAGAACGC	0.871	0.41	0.438	0.632	0.0419	0.985	0.878	1.74
GCGACTGGGGCAAAGCAGGTTACCATTAGGTTGG	0.874	0.369	0.722	-0.196	0.428	2.77	-0.429	-0.578
TCGAGTAGATTAGGGGCATTCAGAATGGCGTCGA	0.0337	-0.202	-0.446	0.574	0.16	0.515	-0.591	0.687
ATCGAAAGGTTGAGGTGAGTATAGAGAAAGGGAA	1.24	1.39	1.25	-0.21	1.16	2.38	1.27	0.34
GGAACGAGGGCATTCGAGATGATAGCATGGCGAT	0.609	1.13	1.65	3.05	1.02	1.44	-0.487	2.01
AGTCAAAGTTCACTAGGTATCGTAAGATTCAGCT	3.71	4.66	5.74	4.28	3.72	1.51	-0.258	4.12
TGAGACAGGTGAAGGTAACTCAGGTACGCAGTCG	0.449	0.201	0.61	-1.52	0.312	1.18	-0.173	-0.0182
ACTATTAGTTGAGACGAGGGCAACTGATAGGTTG	1.19	0.865	0.97	0.568	0.797	2.41	0.298	0.702
CCTACTGGGCCACGAAAGGTCAGTGATTCAGTGA	3.87	3.69	4.04	-0.37	3.1	3.1	0.0818	0.0755
TTACCAAGGTTAGCTGAGGTCGTTGATCCAACTC	2.06	1.68	1.41	0.854	1.84	5.01	2.13	2.87
TCTTATAGGTAATACAGGTGAAAGTCGGCATCTA	0.728	0.769	0.709	1.75	1.18	1.09	0.611	0.529
GCTAGTTGGTCAGTAAAAGGTCACACTCCGGTCG	5.07	5.14	4.48	0.827	5.23	3.58	2.19	1.59
